Positions count from the first letter of the chain named.
Experiments:
Experiment in all cases: PBM; 200 nM protein, PBS
Conditions in all cases: dsDNA, one strand shown
NKX2-4 [1] = molecular target: T1, NKX2-4 (Homo sapiens, UniProt Q9H2Z4 175-261, P217L)
T1 sequence: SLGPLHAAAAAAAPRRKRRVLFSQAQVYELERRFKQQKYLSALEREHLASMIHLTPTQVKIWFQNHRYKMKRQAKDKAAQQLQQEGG

NKX2-4 [2] = molecular target: T2, NKX2-4 (Homo sapiens, UniProt Q9H2Z4 175-261, T231S)
T2 sequence: T1 sequence with L43P, T57S

NKX2-4 [3] = molecular target: T3, NKX2-4 (Homo sapiens, UniProt Q9H2Z4 175-261)
T3 sequence: T1 sequence with L43P

NKX2-4 [4] = molecular target: T4, NKX2-4 (Homo sapiens, UniProt Q9H2Z4 175-261, R246Q)
T4 sequence: T1 sequence with L43P, R72Q

In the case of GTACTCAA, the binding signal (NKX2-4 [1]) is reported as 12.6 upbm affinity estimate (log intensity, higher = more binding, comparable within an allelic series), the binding signal (NKX2-4 [2]) is reported as 13 upbm affinity estimate (log intensity, higher = more binding, comparable within an allelic series) and the binding signal (NKX2-4 [3]) is reported as 12.5 upbm affinity estimate (log intensity, higher = more binding, comparable within an allelic series). The binding signal (NKX2-4 [4]) was 13.1 upbm affinity estimate (log intensity, higher = more binding, comparable within an allelic series).
AGAGCACT was tested, and the binding signal (NKX2-4 [1]) was 12 upbm affinity estimate (log intensity, higher = more binding, comparable within an allelic series), the binding signal (NKX2-4 [2]) was 12.3 upbm affinity estimate (log intensity, higher = more binding, comparable within an allelic series) and the binding signal (NKX2-4 [3]) was 11.9 upbm affinity estimate (log intensity, higher = more binding, comparable within an allelic series). For the same sequence, the binding signal (NKX2-4 [4]) was 12.3 upbm affinity estimate (log intensity, higher = more binding, comparable within an allelic series).
In the case of ACCAACGG, the binding signal (NKX2-4 [1]) is reported as 9.32 upbm affinity estimate (log intensity, higher = more binding, comparable within an allelic series), the binding signal (NKX2-4 [2]) is reported as 9.25 upbm affinity estimate (log intensity, higher = more binding, comparable within an allelic series) and the binding signal (NKX2-4 [3]) is reported as 9.28 upbm affinity estimate (log intensity, higher = more binding, comparable within an allelic series). For the same sequence, the binding signal (NKX2-4 [4]) was 9.29 upbm affinity estimate (log intensity, higher = more binding, comparable within an allelic series).
In the case of CGATCCCG, the binding signal (NKX2-4 [1]) is reported as 9.54 upbm affinity estimate (log intensity, higher = more binding, comparable within an allelic series), the binding signal (NKX2-4 [2]) is reported as 9.56 upbm affinity estimate (log intensity, higher = more binding, comparable within an allelic series) and the binding signal (NKX2-4 [3]) is reported as 9.59 upbm affinity estimate (log intensity, higher = more binding, comparable within an allelic series). For the same sequence, the binding signal (NKX2-4 [4]) was 9.65 upbm affinity estimate (log intensity, higher = more binding, comparable within an allelic series).
With CAACCGTC the binding signal (NKX2-4 [1]) was 9.81 upbm affinity estimate (log intensity, higher = more binding, comparable within an allelic series), the binding signal (NKX2-4 [2]) was 9.78 upbm affinity estimate (log intensity, higher = more binding, comparable within an allelic series) and the binding signal (NKX2-4 [3]) was 9.8 upbm affinity estimate (log intensity, higher = more binding, comparable within an allelic series). For the same sequence, the binding signal (NKX2-4 [4]) was 9.85 upbm affinity estimate (log intensity, higher = more binding, comparable within an allelic series).
AAAGTAGC was tested, and the binding signal (NKX2-4 [1]) was 11.5 upbm affinity estimate (log intensity, higher = more binding, comparable within an allelic series), the binding signal (NKX2-4 [2]) was 11.9 upbm affinity estimate (log intensity, higher = more binding, comparable within an allelic series) and the binding signal (NKX2-4 [3]) was 11.5 upbm affinity estimate (log intensity, higher = more binding, comparable within an allelic series). For the same sequence, the binding signal (NKX2-4 [4]) was 11.7 upbm affinity estimate (log intensity, higher = more binding, comparable within an allelic series).
In the case of CACGGCTA, the binding signal (NKX2-4 [1]) is reported as 9.31 upbm affinity estimate (log intensity, higher = more binding, comparable within an allelic series), the binding signal (NKX2-4 [2]) is reported as 9.28 upbm affinity estimate (log intensity, higher = more binding, comparable within an allelic series) and the binding signal (NKX2-4 [3]) is reported as 9.21 upbm affinity estimate (log intensity, higher = more binding, comparable within an allelic series). For the same sequence, the binding signal (NKX2-4 [4]) was 9.29 upbm affinity estimate (log intensity, higher = more binding, comparable within an allelic series).
With AGCTGCGG the binding signal (NKX2-4 [1]) was 9.39 upbm affinity estimate (log intensity, higher = more binding, comparable within an allelic series), the binding signal (NKX2-4 [2]) was 9.21 upbm affinity estimate (log intensity, higher = more binding, comparable within an allelic series) and the binding signal (NKX2-4 [3]) was 9.33 upbm affinity estimate (log intensity, higher = more binding, comparable within an allelic series). For the same sequence, the binding signal (NKX2-4 [4]) was 9.45 upbm affinity estimate (log intensity, higher = more binding, comparable within an allelic series).
ATGAGTAC was tested, and the binding signal (NKX2-4 [1]) was 12.4 upbm affinity estimate (log intensity, higher = more binding, comparable within an allelic series), the binding signal (NKX2-4 [2]) was 12.8 upbm affinity estimate (log intensity, higher = more binding, comparable within an allelic series) and the binding signal (NKX2-4 [3]) was 12.3 upbm affinity estimate (log intensity, higher = more binding, comparable within an allelic series). The binding signal (NKX2-4 [4]) was 12.7 upbm affinity estimate (log intensity, higher = more binding, comparable within an allelic series).
With CGGGTACG the binding signal (NKX2-4 [1]) was 9.52 upbm affinity estimate (log intensity, higher = more binding, comparable within an allelic series), the binding signal (NKX2-4 [2]) was 9.68 upbm affinity estimate (log intensity, higher = more binding, comparable within an allelic series) and the binding signal (NKX2-4 [3]) was 9.69 upbm affinity estimate (log intensity, higher = more binding, comparable within an allelic series). The binding signal (NKX2-4 [4]) was 9.6 upbm affinity estimate (log intensity, higher = more binding, comparable within an allelic series).
For GAGTGTCC, the binding signal (NKX2-4 [1]) was 11.9 upbm affinity estimate (log intensity, higher = more binding, comparable within an allelic series), the binding signal (NKX2-4 [2]) was 12.2 upbm affinity estimate (log intensity, higher = more binding, comparable within an allelic series) and the binding signal (NKX2-4 [3]) was 11.8 upbm affinity estimate (log intensity, higher = more binding, comparable within an allelic series). For the same sequence, the binding signal (NKX2-4 [4]) was 12.2 upbm affinity estimate (log intensity, higher = more binding, comparable within an allelic series).
With CCTGGAGC the binding signal (NKX2-4 [1]) was 9.98 upbm affinity estimate (log intensity, higher = more binding, comparable within an allelic series), the binding signal (NKX2-4 [2]) was 9.95 upbm affinity estimate (log intensity, higher = more binding, comparable within an allelic series) and the binding signal (NKX2-4 [3]) was 9.96 upbm affinity estimate (log intensity, higher = more binding, comparable within an allelic series). The binding signal (NKX2-4 [4]) was 9.94 upbm affinity estimate (log intensity, higher = more binding, comparable within an allelic series).
CCCCGCCG was tested, and the binding signal (NKX2-4 [1]) was 9.51 upbm affinity estimate (log intensity, higher = more binding, comparable within an allelic series), the binding signal (NKX2-4 [2]) was 9.45 upbm affinity estimate (log intensity, higher = more binding, comparable within an allelic series) and the binding signal (NKX2-4 [3]) was 9.54 upbm affinity estimate (log intensity, higher = more binding, comparable within an allelic series). For the same sequence, the binding signal (NKX2-4 [4]) was 9.57 upbm affinity estimate (log intensity, higher = more binding, comparable within an allelic series).
CAGGCATG was tested, and the binding signal (NKX2-4 [1]) was 9.76 upbm affinity estimate (log intensity, higher = more binding, comparable within an allelic series), the binding signal (NKX2-4 [2]) was 9.76 upbm affinity estimate (log intensity, higher = more binding, comparable within an allelic series) and the binding signal (NKX2-4 [3]) was 9.66 upbm affinity estimate (log intensity, higher = more binding, comparable within an allelic series). For the same sequence, the binding signal (NKX2-4 [4]) was 9.82 upbm affinity estimate (log intensity, higher = more binding, comparable within an allelic series).
In the case of ACTTATCC, the binding signal (NKX2-4 [1]) is reported as 11.9 upbm affinity estimate (log intensity, higher = more binding, comparable within an allelic series), the binding signal (NKX2-4 [2]) is reported as 12.1 upbm affinity estimate (log intensity, higher = more binding, comparable within an allelic series) and the binding signal (NKX2-4 [3]) is reported as 11.7 upbm affinity estimate (log intensity, higher = more binding, comparable within an allelic series). The binding signal (NKX2-4 [4]) was 12.1 upbm affinity estimate (log intensity, higher = more binding, comparable within an allelic series).
In the case of CAGTGACC, the binding signal (NKX2-4 [1]) is reported as 9.77 upbm affinity estimate (log intensity, higher = more binding, comparable within an allelic series), the binding signal (NKX2-4 [2]) is reported as 9.84 upbm affinity estimate (log intensity, higher = more binding, comparable within an allelic series) and the binding signal (NKX2-4 [3]) is reported as 9.8 upbm affinity estimate (log intensity, higher = more binding, comparable within an allelic series). For the same sequence, the binding signal (NKX2-4 [4]) was 9.7 upbm affinity estimate (log intensity, higher = more binding, comparable within an allelic series).
TCATCGAA was tested, and the binding signal (NKX2-4 [1]) was 11.4 upbm affinity estimate (log intensity, higher = more binding, comparable within an allelic series), the binding signal (NKX2-4 [2]) was 11.5 upbm affinity estimate (log intensity, higher = more binding, comparable within an allelic series) and the binding signal (NKX2-4 [3]) was 11.2 upbm affinity estimate (log intensity, higher = more binding, comparable within an allelic series). For the same sequence, the binding signal (NKX2-4 [4]) was 11.5 upbm affinity estimate (log intensity, higher = more binding, comparable within an allelic series).
ACAATGAG was tested, and the binding signal (NKX2-4 [1]) was 11.4 upbm affinity estimate (log intensity, higher = more binding, comparable within an allelic series), the binding signal (NKX2-4 [2]) was 11.5 upbm affinity estimate (log intensity, higher = more binding, comparable within an allelic series) and the binding signal (NKX2-4 [3]) was 11.3 upbm affinity estimate (log intensity, higher = more binding, comparable within an allelic series). For the same sequence, the binding signal (NKX2-4 [4]) was 11.4 upbm affinity estimate (log intensity, higher = more binding, comparable within an allelic series).
CCGCCACG was tested, and the binding signal (NKX2-4 [1]) was 9.92 upbm affinity estimate (log intensity, higher = more binding, comparable within an allelic series), the binding signal (NKX2-4 [2]) was 9.9 upbm affinity estimate (log intensity, higher = more binding, comparable within an allelic series) and the binding signal (NKX2-4 [3]) was 9.94 upbm affinity estimate (log intensity, higher = more binding, comparable within an allelic series). The binding signal (NKX2-4 [4]) was 9.94 upbm affinity estimate (log intensity, higher = more binding, comparable within an allelic series).
With GCGCGACA the binding signal (NKX2-4 [1]) was 9.99 upbm affinity estimate (log intensity, higher = more binding, comparable within an allelic series), the binding signal (NKX2-4 [2]) was 10 upbm affinity estimate (log intensity, higher = more binding, comparable within an allelic series) and the binding signal (NKX2-4 [3]) was 10 upbm affinity estimate (log intensity, higher = more binding, comparable within an allelic series). The binding signal (NKX2-4 [4]) was 10.1 upbm affinity estimate (log intensity, higher = more binding, comparable within an allelic series).
For CCGCTAGG, the binding signal (NKX2-4 [1]) was 9.61 upbm affinity estimate (log intensity, higher = more binding, comparable within an allelic series), the binding signal (NKX2-4 [2]) was 9.55 upbm affinity estimate (log intensity, higher = more binding, comparable within an allelic series) and the binding signal (NKX2-4 [3]) was 9.61 upbm affinity estimate (log intensity, higher = more binding, comparable within an allelic series). For the same sequence, the binding signal (NKX2-4 [4]) was 9.6 upbm affinity estimate (log intensity, higher = more binding, comparable within an allelic series).
For CTGCGCAG, the binding signal (NKX2-4 [1]) was 9.75 upbm affinity estimate (log intensity, higher = more binding, comparable within an allelic series), the binding signal (NKX2-4 [2]) was 9.81 upbm affinity estimate (log intensity, higher = more binding, comparable within an allelic series) and the binding signal (NKX2-4 [3]) was 9.75 upbm affinity estimate (log intensity, higher = more binding, comparable within an allelic series). For the same sequence, the binding signal (NKX2-4 [4]) was 9.93 upbm affinity estimate (log intensity, higher = more binding, comparable within an allelic series).
With ACCGTTAC the binding signal (NKX2-4 [1]) was 9.89 upbm affinity estimate (log intensity, higher = more binding, comparable within an allelic series), the binding signal (NKX2-4 [2]) was 9.95 upbm affinity estimate (log intensity, higher = more binding, comparable within an allelic series) and the binding signal (NKX2-4 [3]) was 9.88 upbm affinity estimate (log intensity, higher = more binding, comparable within an allelic series). For the same sequence, the binding signal (NKX2-4 [4]) was 9.92 upbm affinity estimate (log intensity, higher = more binding, comparable within an allelic series).

From paper PMC11006913
